Results: PubChem BioAssay
Active and inactive are the calls of the source.

Assays:
[1] = system: Plasmodium falciparum Sir2 (PF13_0152, Sir2A); experiment: Plasmodium falciparum Sir2A binding compounds – biochemical, small-molecule microarray, 635 nm fluorescence, primary screen (AID 1098); conditions: fluorescence 635 nm, higher = more signal;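 also: score merges spot fluorescence intensity with its signal-to-noise ratio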
[2] = probe aDKK1 binding to arrayed compounds – biochemical, biotinylated probe, 635/667 nm fluorescence, primary screen (AID 1099); conditions: small-molecule microarray, higher = more signal;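 also: score merges 667nm spot fluorescence with signal to noise across triplicate slides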
[3] = probe aCHRDL2 binding to arrayed compounds – biochemical, biotinylated probe, 635/667 nm fluorescence, primary screen (AID 1100); conditions: small-molecule microarray, higher = more signal
[4] = change in splice reporter luminescence, either direction, cell-based, HEK293, spliceosome inhibition project, primary screen (AID 1101); conditions: HEK293 splicing luciferase reporter, 24 h, higher = more signal, called active from +8 up or from −8 down;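 also: HEK293 cells carrying a splicing-competent luciferase reporter gene; test concentration not given here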
[5] = target: Fibroblast growth factor 10 (Homo sapiens) (UniProt O15520); experiment: compounds binding fibroblast growth factor 10 – biochemical, small-molecule microarray, 635 nm fluorescence, primary screen (AID 1102); conditions: FGF10 binding, fluorescence 635 nm, higher = more signal
[6] = system: glycogen synthase kinase-3 (GSK3A per assay name; protocol says GSK3B); experiment: compounds binding glycogen synthase kinase-3 – biochemical, small-molecule microarray, 635 nm fluorescence, GSK3A, primary screen (AID 1103); conditions: fluorescence 635 nm, higher = more signal; also: the record names both GSK3A and GSK3B
[7] = target: Epidermal growth factor receptor (Homo sapiens) (UniProt P00533); experiment: compounds binding epidermal growth factor receptor – biochemical, small-molecule microarray, 635 nm fluorescence, primary screen (AID 1104); conditions: EGFR binding, higher = more signal;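 also: score merges 667 nm emission intensity with spot signal to noise over triplicate slides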
[8] = target: Follistatin-related protein 3 (Homo sapiens) (UniProt O95633); experiment: compounds binding follistatin-related protein 3 – biochemical, small-molecule microarray, 635 nm fluorescence, primary screen (AID 1105); conditions: FSTL3 binding, higher = more signal;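 also: score merges emission near 667 nm and signal to noise per printed spot across three slides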
[9] = target: Dickkopf-related protein 1 (Homo sapiens) (UniProt O94907); experiment: small molecules binding DKK1 protein – biochemical, small-molecule microarray, 635 nm fluorescence scan, primary screen (AID 1106); conditions: higher = more signal;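 also: score merges emission near 667 nm with signal to noise over three replicate slides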
[10] = system: Inhibin beta A chain (activin A); experiment: small molecules binding activin A – biochemical, small-molecule microarray, 635 nm fluorescence scan, primary screen (AID 1107); conditions: INHBA, higher = more signal;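 also: mouse activin A protein probed at 4.33 µg/mL on printed slides; score merges bound-protein fluorescence near 667 nm with spot signal-to-noise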
[11] = system: Human papillomavirus type 1a protein E7 (residues 44-93); experiment: small molecules binding HPV E7 44-93 – biochemical, small-molecule microarray, residues 44-93, 635 nm fluorescence, primary screen (AID 1108); conditions: fluorescence 635 nm, higher = more signal;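 also: E7 fragment applied at 1 µg/mL in TBST for 1 h at 4 C; score combines spot fluorescence with its signal to noise ratio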
[12] = hepatitis C replication reporter changes, two-sided – Huh7 cells, luciferase reporter, HCV replication inhibitor project, primary screen (AID 1109); conditions: Huh7 HCV replicon luciferase reporter, 48 h; higher = more signal;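 also: huh7 hepatoma cells harbouring a luciferase neomycin HCV replicon reporter; luciferase luminescence as measure of HCV replicon replication; test concentration not given here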
[13] = target: Left-right determination factor 2 (Homo sapiens) (UniProt O00292); experiment: small molecules binding LEFTY2 protein – biochemical, small-molecule microarray, 635 nm fluorescence scan, primary screen (AID 1110); conditions: higher = more signal
[14] = target: Calmodulin-1 (Homo sapiens) (UniProt P0DP23); experiment: small molecules binding calmodulin-1 with EGTA – biochemical, small-molecule microarray, Cy5-labelled CALM1, profiling panel (AID 1111); conditions: Cy5-CALM1 binding fluorescence, higher = more signal;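 also: labelled calmodulin applied in Tris saline Tween buffer holding calcium plus EGTA and DTT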
[15] = target: Calmodulin-1 (Homo sapiens) (UniProt P0DP23); experiment: small molecules binding Ca-loaded calmodulin-1 – biochemical, small-molecule microarray, Cy5-labelled CALM1, plus calcium, artefact control for SMM control-protein annotation, profiling panel (AID 1112); conditions: Cy5-CALM1 binding fluorescence, higher = more signal;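 also: score merges spot fluorescence with signal to noise from triplicate slides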
[16] = probe aWnt5a binding to arrayed compounds – biochemical, biotinylated probe, 635/667 nm fluorescence, primary screen (AID 1113); conditions: small-molecule microarray, higher = more signal;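 also: score merges 667 nm fluorescence intensity with signal-to-noise per printed feature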
[17] = probe aShh binding to arrayed compounds – biochemical, biotinylated probe, 635/667 nm fluorescence, primary screen (AID 1114); conditions: small-molecule microarray, higher = more signal;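 also: probe is biotin-labelled aShh protein from a stem cell growth factor screen; measures binding of labelled protein to compounds printed on the slide; score merges feature fluorescence at 667 nm with signal-to-noise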
[18] = probe aNog binding to arrayed compounds – biochemical, biotinylated probe, 635/667 nm fluorescence, primary screen (AID 1115); conditions: small-molecule microarray, higher = more signal;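 also: probe is biotinylated aNog protein used at 0.15 µg/mL for 1 h at 4 C; z-score combines 667 nm fluorescence of each spot with its signal to noise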
[19] = target: Torsin-1A-interacting protein 1 (Homo sapiens) (UniProt Q5JTV8); experiment: compound microarray binding of lysate hLAP1 – cell lysate, small-molecule microarray, COS7 lysate, 635/667 nm fluorescence, primary screen (AID 1116); conditions: 635 nm fluorescence, higher = more signal
[20] = target: Alpha-bungarotoxin (Bungarus multicinctus) (UniProt P60615); experiment: compounds binding labelled alpha-BTX control protein – biochemical, small-molecule microarray, Alexa647 label, 635/667 nm fluorescence, artefact control for SMM control protein annotation, profiling panel (AID 1117); conditions: alpha-BTX-A647 binding fluorescence, higher = more signal
Alpha-bungarotoxin (Bungarus multicinctus), sequence (P60615 whole entry, looked up): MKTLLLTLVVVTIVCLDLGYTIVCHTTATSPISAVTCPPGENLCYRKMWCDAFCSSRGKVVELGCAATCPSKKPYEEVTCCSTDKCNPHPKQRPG

Dickkopf-related protein 1 (Homo sapiens), sequence (O94907 whole entry, looked up): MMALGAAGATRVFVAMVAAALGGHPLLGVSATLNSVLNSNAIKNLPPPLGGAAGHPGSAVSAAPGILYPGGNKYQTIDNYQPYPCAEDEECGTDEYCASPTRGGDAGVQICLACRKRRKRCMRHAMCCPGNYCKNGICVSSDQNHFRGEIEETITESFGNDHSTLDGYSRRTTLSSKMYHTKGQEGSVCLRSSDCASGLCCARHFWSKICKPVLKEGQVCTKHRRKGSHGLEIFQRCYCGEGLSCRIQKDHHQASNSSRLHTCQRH
Torsin-1A-interacting protein 1 (Homo sapiens), sequence (Q5JTV8 whole entry, looked up): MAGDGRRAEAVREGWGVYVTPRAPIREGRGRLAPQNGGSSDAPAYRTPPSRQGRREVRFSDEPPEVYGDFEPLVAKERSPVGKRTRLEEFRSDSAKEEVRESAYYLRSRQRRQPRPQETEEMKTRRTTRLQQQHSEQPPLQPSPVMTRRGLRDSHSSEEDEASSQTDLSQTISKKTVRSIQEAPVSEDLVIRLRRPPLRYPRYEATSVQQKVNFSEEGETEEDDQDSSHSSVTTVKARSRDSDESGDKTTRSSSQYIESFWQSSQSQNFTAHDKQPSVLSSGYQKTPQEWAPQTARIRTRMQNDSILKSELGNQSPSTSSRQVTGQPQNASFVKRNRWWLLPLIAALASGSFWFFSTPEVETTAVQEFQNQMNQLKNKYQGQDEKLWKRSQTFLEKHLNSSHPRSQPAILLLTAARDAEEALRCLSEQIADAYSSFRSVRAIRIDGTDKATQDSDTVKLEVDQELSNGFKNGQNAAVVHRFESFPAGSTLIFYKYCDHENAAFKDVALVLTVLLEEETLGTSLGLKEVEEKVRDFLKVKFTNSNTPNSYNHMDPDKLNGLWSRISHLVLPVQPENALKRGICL
Fibroblast growth factor 10 (Homo sapiens), sequence (O15520 whole entry, looked up): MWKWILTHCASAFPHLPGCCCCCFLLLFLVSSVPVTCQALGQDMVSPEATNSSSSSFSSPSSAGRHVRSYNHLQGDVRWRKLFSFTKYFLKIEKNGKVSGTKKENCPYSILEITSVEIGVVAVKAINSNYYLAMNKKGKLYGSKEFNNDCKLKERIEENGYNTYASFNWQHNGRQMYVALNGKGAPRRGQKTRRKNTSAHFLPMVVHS
Left-right determination factor 2 (Homo sapiens), sequence (O00292 whole entry, looked up): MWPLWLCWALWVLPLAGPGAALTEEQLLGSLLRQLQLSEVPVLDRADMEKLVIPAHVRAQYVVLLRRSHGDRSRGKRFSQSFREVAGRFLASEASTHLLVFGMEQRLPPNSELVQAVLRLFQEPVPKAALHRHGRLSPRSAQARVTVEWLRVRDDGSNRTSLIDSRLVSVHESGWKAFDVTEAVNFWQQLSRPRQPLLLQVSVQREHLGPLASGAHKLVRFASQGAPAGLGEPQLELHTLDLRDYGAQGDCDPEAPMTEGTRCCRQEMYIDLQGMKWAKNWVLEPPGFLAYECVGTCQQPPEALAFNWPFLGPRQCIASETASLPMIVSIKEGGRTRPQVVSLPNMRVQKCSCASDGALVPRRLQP
Follistatin-related protein 3 (Homo sapiens), sequence (O95633 whole entry, looked up): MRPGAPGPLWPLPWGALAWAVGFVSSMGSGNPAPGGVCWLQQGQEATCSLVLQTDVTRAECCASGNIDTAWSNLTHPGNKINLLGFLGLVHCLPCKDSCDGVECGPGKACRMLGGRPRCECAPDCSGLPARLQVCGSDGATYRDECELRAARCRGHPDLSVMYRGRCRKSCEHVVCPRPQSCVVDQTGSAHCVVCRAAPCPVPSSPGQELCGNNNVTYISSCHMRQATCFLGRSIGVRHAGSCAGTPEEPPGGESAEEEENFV
Epidermal growth factor receptor (Homo sapiens), sequence (P00533 whole entry, looked up): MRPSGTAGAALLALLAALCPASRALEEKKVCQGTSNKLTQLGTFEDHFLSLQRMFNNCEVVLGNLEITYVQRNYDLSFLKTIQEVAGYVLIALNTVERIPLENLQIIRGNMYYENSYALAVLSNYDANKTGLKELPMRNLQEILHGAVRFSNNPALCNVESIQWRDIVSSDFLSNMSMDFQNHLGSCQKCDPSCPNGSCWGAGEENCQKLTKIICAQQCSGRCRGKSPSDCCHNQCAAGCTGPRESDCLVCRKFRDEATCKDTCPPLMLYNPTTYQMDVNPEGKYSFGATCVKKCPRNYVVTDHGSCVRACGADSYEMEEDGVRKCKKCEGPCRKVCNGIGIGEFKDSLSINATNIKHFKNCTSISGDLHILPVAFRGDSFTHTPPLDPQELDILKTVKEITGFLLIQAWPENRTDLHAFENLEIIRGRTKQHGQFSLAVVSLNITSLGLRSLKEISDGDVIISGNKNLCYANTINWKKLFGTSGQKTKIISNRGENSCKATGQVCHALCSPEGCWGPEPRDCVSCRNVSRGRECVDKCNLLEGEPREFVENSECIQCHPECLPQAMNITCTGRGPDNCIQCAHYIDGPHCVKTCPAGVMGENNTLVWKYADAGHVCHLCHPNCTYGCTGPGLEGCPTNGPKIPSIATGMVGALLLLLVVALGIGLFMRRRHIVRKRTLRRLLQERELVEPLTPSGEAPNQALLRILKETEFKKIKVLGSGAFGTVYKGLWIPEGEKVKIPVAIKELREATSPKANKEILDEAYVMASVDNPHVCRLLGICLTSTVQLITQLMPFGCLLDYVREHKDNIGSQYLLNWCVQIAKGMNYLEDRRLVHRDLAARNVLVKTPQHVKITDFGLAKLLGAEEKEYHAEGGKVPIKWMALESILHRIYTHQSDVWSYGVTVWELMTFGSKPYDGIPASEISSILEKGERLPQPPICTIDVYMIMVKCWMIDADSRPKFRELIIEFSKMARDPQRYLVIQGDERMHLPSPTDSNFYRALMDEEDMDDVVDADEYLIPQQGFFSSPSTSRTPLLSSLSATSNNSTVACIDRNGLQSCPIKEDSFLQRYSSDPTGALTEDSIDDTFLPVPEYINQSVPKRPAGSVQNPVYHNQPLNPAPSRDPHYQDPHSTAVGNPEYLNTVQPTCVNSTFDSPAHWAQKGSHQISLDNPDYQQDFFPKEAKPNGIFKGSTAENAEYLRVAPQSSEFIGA

Row | SMILES | composite z-score [1] | composite z-score [2] | composite z-score [3] | z-score [4] | composite z-score [5] | composite z-score [6] | composite z-score [7] | composite z-score [8] | composite z-score [9] | composite z-score [10] | composite z-score [11] | z-score [12] | composite z-score [13] | composite z-score [14] | composite z-score [15] | composite z-score [16] | composite z-score [17] | composite z-score [18] | composite z-score [19] | composite z-score [20]
1 | CCCC=C(CCC)[C@@H](NS(=O)(=O)c1cccs1)c1ccc(C(=O)OC)cc1 | 0.565 | 0.922 | 1.18 | 3.75 (inactive) | 0.77 | 1.19 | -0.122 | 0.622 | -0.569 | -0.0034 | 1.37 | -2.93 | -0.452 | 1.6 | 0.85 | 0.105 | 0.605 | 1.41 | 0.554 | 1.24
2 | C=CCOC(=O)[C@H]1[C@@H]2C(=O)O[C@@H](c3ccccc3)[C@@H](c3ccccc3)N2[C@@H](c2ccc(OCCOC(=O)[C@H]3C[C@H]4C(=O)N5CCC[C@H]5C(=O)N4[C@H]3c3ccc(O)cc3)cc2)[C@]12C(=O)Nc1ccc(I)cc12 | 2.09 | 1.76 | 1.42 | -1.93 (inactive) | 1.47 | 1.37 | 0.429 | 1.42 | 1.97 | 1.41 | 1.48 | 0.56 | 1.52 | 1.22 | 1.41 | 0.547 | 2.8 | 2.82 | 2.74 | 2.81
3 | C=CCN1C(=O)[C@@]2(O[C@@H](CCO)[C@H]([Si](C)(C)c3ccc(OC)cc3)[C@H]2C)c2cc(NC(=O)c3ccc(OC)cc3)ccc21 | 0.45 | -0.138 | -0.46 | -0.491 (inactive) | 1.09 | 0.587 | 0.424 | 0.722 | 0.532 | 1.32 | -0.747 | -4.9 | 0.629 | -0.178 | 0.678 | -0.199 | 0.0062 | 0.141 | -0.419 | 0.565
4 | COCCOC(=O)N1C(=O)[C@@]2(c3ccccc31)[C@H](c1ccc(O)cc1)N1[C@H](c3ccccc3)[C@H](c3ccccc3)OC(=O)[C@H]1[C@@H]2C(=O)NC[C@H](O)c1ccccc1 | 1.12 | -0.0866 | -0.0184 | -1.07 (inactive) | 0.12 | 0.191 | -0.291 | -0.195 | -0.341 | -0.202 | 0.01 | -0.296 | 0.25 | 1.34 | 0.682 | -0.0643 | 0.289 | 0.35 | 0.261 | 0.14
5 | C=CC[C@]12N=C(c3ccc(OCCCO)cc3)O[C@H]1c1ccccc1N(Cc1ccccc1)C2=O | 1.28 | 1.21 | 1.37 | -0.415 (inactive) | 0.706 | 0.524 | 0.112 | 0.836 | 0.378 | 0.897 | 0.0023 | -2.57 | 0.192 | -0.162 | 0.438 | 0.0032 | -0.0146 | 0.472 | 1.9 | 1.51
6 | COc1ccc(CCN2C(=O)[C@@]3(c4ccc([N+](=O)[O-])cc4)CC(=O)N(C4CCCCC4)[C@@H]3c3ccc(CO)cc32)cc1 | 0.582 | 0.274 | 0.181 | -0.0884 (inactive) | 0.586 | 0.711 | -0.267 | 1.2 | 1.48 | 0.889 | 0.106 | 0.431 | 0.636 | -0.574 | -0.747 | 0.0495 | -0.229 | -0.33 | 0.341 | -0.167
7 | CC(C)(C)OC(=O)CC[C@@]1(C(=O)NCCN2CCOCC2)N=C(c2ccc(OCCCO)cc2)O[C@@H]1c1ccccc1N=[N+]=[N-] | 0.739 | 1.04 | 1.21 | -0.744 (inactive) | 1.1 | 0.0778 | 0.0224 | 1.06 | 0.0741 | 1.24 | 1.32 | -0.291 | 0.609 | 0.147 | 0.0196 | 0.108 | 0.171 | 0.991 | 0.694 | 0.783
8 | COCCCNC(=O)[C@@]1(Cc2ccccc2N=[N+]=[N-])N=C(c2ccc(OCCCO)cc2)O[C@H]1c1ccccc1N=[N+]=[N-] | 1.34 | 1.04 | 1.25 | 1.87 (inactive) | 0.935 | 0.82 | 0.372 | 0.937 | -0.138 | 0.797 | 0.852 | -2.86 | 0.431 | 1.72 | 0.686 | 0.168 | -0.477 | 1.43 | 0.561 | 1.74
9 | O=C1O[C@H](c2ccccc2)[C@H](c2ccccc2)N2[C@H]1[C@@H](C(=O)O)[C@]1(C(=O)Nc3ccc(C#CC4=CCCCC4)cc31)[C@H]2c1ccccc1OCCO | 1.49 | -0.738 | 0.134 | -0.246 (inactive) | 1.19 | 1.32 | 0.228 | 1.23 | 0.455 | 1.01 | -0.65 | -2.4 | 0.663 | 1.61 | 0.179 | 0.795 | -0.602 | 0.948 | 0.926 | 2.23
10 | CCOC(=O)C[C@H]1[C@H](OC(=O)Cc2ccc3c(c2)OCO3)[C@@H](NC(=O)c2ccc(-c3ccccc3)cc2)c2cc(OCCCO)ccc2N1C(=O)c1ccc2ccccc2n1 | -0.0119 | -0.319 | -0.486 | -2.82 (inactive) | 0.556 | 0.28 | 0.468 | 0.321 | 0.434 | -0.0169 | 0.226 | -1.37 | 0.445 | 0.284 | -0.788 | -0.0828 | -0.146 | -0.261 | 0.142 | 0.0797
11 | CN(C)C(=O)[C@@]1(Cc2ccccc2)N=C(c2ccc(OCCCO)cc2)O[C@H]1c1ccccc1N=[N+]=[N-] | 1.36 | 0.898 | 0.914 | -1.26 (inactive) | 1.36 | 1.26 | 0.189 | 0.843 | -0.237 | 0.994 | 1.42 | -2.79 | -0.0506 | 1.09 | 0.0779 | 0.178 | -0.0146 | -0.482 | 0.491 | 0.567
